Test results published in PubChem BioAssay AID1159580 (chemical genetic matrix, 2015).
Among all 5,500 compounds or so, about 2,000 (36%) were called active. Roughly 18% stayed inconclusive and do not appear here. Rule as the data show it: active = normalized growth mostly below about 0.91 (no sharp cut-off); inconclusive = no clear call, values can overlap the other calls; inactive = mostly above about 0.92. The list shows a part of the results.

Assay: chemical genetic growth profiling, strain panel (AID 1159580);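 also: tested at 20 µM; growth read once vehicle control cultures reached saturation at 30 °C; 1 = growth at the plate median or of vehicle wells; lower values mean less growth of the strain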
Conditions: S. cerevisiae deletion strains, growth OD

Measured: normalized growth

N[C@H](CCC(=O)NCS(=O)(=O)O)C(=O)O
inactive: locus YAL013W, strain DEP1, active compounds read low 1.01 | locus YAL040C, strain CLN3, active compounds read low 0.996 | locus YCL061C, strain MRC1 (second series), active compounds read low 1.01 | locus YDR150W, strain NUM1, active compounds read low 1 | locus YDR363W, strain ESC2, active compounds read low 1.02 | locus YER002W, strain NOP16, active compounds read low 1.02 | locus YGR078C, strain PAC10, active compounds read low 0.997 | locus YGR229C, strain SMI1, active compounds read low 1.03 | locus YMR263W, strain SAP30, active compounds read low 1.01 | locus YMR307W, strain GAS1, active compounds read low 1 | locus YNL128W, strain TEP1, active compounds read low 1 | locus YNL175C, strain NOP13, active compounds read low 0.998 | locus YNL197C, strain WHI3, active compounds read low 0.997 | locus YNL224C, strain SQS1, active compounds read low 0.986 | locus YNL322C, strain KRE1, active compounds read low 1.01 | locus YOR083W, strain WHI5 (second series), active compounds read low 0.981 | locus YPL055C, strain LGE1, active compounds read low 1.02 | locus YPL241C, strain CIN2, active compounds read low 1
